Among all 69,000 compounds or so, about 1,000 (1.4%) showed an effect of 50% or more. Only a selection was taken, and strong results are over-represented in it overall.
System: Leishmania donovani
Test: Leishmania intramacrophage assay
Assay type: functional, organism-based
Design: scale not given: in the data most compounds retested in dose-response had high values

SMILES | Percent Effect (30.3 µM, […]) [%] | Percent Effect (30 µM, 30.03 µM) [%]
Fc1cccnc1O[C@@H]1CN(Cc2ccco2)[C@@H]2CCCO[C@@H]21.O=C(O)C(F)(F)F.O=C(O)C(F)(F)F | 0.2133 | 
O=C(O)C(F)(F)F.O=C(O)C(F)(F)F.O=C(O)C(F)(F)F.O=C1C[C@@H]2[C@H](CCN2Cc2ccccn2)N1Cc1ccncc1 | 27.44 | 
O=C(O)C(F)(F)F.O=C(O)C(F)(F)F.O=C(O)C(F)(F)F.c1ccc(CN2C[C@@H]3OCCN(c4ncccn4)[C@@H]3C2)nc1 |  | -0.09782
O=C(N[C@@H]1CN[C@@H]2CCCO[C@@H]21)c1cscn1.O=C(O)C(F)(F)F | 4.147 | 
Cl.Cl.NCC1[C@H]2CN(CCc3ccccc3)C[C@@H]12 (stereo partly drawn) |  | 31.54
CC(Cc1cccc(F)c1)NCc1cnc(N2CCN(C)CC2)nc1 (stereo not drawn) | 97.99 | 
CNC(C)Cc1ccccc1Sc1ccc(O)cc1.Cl (stereo not drawn) | 66.06 | 
COCCN1CC[C@@H]2CN(Cc3cccnc3OC)C[C@@H]2C1.O=C(O)C(F)(F)F.O=C(O)C(F)(F)F | 55.04 | 
COc1ccccc1CC(=O)N1C[C@H]2CC[C@@H]1CN(Cc1cscn1)C2 | -17.19 | 
CN1[C@H]2CC[C@@H]1CN(c1cc(Sc3cccs3)nc(N)n1)CC2 | 2.015 | 
O=C(O)C(F)(F)F.O=C(O)C(F)(F)F.c1ccc(CN2CCN3C[C@H](Oc4cncnc4)C[C@H]3C2)nc1 | 2.199 | 
Cc1ccc(O[C@@H]2C[C@H]3CN(C(=O)Cc4ccccn4)CCN3C2)cc1.O=C(O)C(F)(F)F.O=C(O)C(F)(F)F | 11.94 | 
O=C(c1ccc2c(c1)OCO2)N1CCC(C(=O)O)(c2ccccc2)CC1 | 0.8951 | 
Cc1cc(CN2CC[C@@H]3O[C@@H](c4nnc(C)o4)C[C@H]3C2)no1 | 55.35 | 
CN(C)C[C@H]1C[C@@H]2CN(Cc3ccoc3)C[C@@H]2O1.O=C(O)C(F)(F)F.O=C(O)C(F)(F)F | 4.803 | 
CCCN1CCC(c2nc3ccc(C)cn3n2)CC1.O=C(O)C(F)(F)F | 17.32 | 
O=C(O)C(F)(F)F.c1ccc(NC[C@@H]2CCC[C@@H]3CN(Cc4cccnc4)C[C@@H]32)nc1 | 38.85 | 
O=C(Cc1cnccn1)N1C[C@H]2CC[C@@H]1CN(Cc1cscn1)C2 | 50.19 | 
Cl.Cl.Fc1ccc2c(c1)C1(CCNCC1)CC2NC1CC1 (stereo not drawn) | 27.52 | 
CCN1C[C@H]2[C@@H](C1)N(S(=O)(=O)c1cccnc1)CC[C@H]2OC.O=C(O)C(F)(F)F.O=C(O)C(F)(F)F |  | -25.11
Cc1cc(CNC2(c3ccccc3)CCCCC2)no1 | 4.963 | 
CN1CC[C@@H]2OC[C@H](C(=O)N(C)Cc3ccccn3)C[C@@H]2C1.O=C(O)C(F)(F)F.O=C(O)C(F)(F)F | 55.09 | 
O=C(N1CCOCC1)[C@@]12CCO[C@@H]1CCN(Cc1ccncc1)C2.O=C(O)C(F)(F)F.O=C(O)C(F)(F)F | 2.48 | 
C[C@@H]1C(=O)NC[C@H]2CN(Cc3ccsc3)C[C@H]21.O=C(O)C(F)(F)F |  | 28.53
Cc1cccc(-c2ncc(CNC(C)Cc3ncccc3C)cn2)c1 (stereo not drawn) | -19.51 | 
CC(C)NC(=O)c1ccc2c(c1)C1(CCN(C)CC1)C(=O)N2.O=C(O)C(F)(F)F | 1.546 | 
Cc1ccc(C(=O)N2C[C@H](N3CCOCC3)[C@@H]3OCCC[C@@H]32)cn1.O=C(O)C(F)(F)F.O=C(O)C(F)(F)F | 2.104 | 
CC(N)Cc1ccccc1Sc1ccccc1.O=C(O)/C=C\C(=O)O (stereo not drawn) | 100.2 | 

Reference: ChEMBL document CHEMBL3988442, “University of Dundee, Small-Polar-MMV Screening Library” (2021)
